Assay [1] can be described thus: Caspase-3/7 induction in HepG2 cells by small molecules, qHTS assay (AID 1346978). Further: nearly all actives have a fitted effect of over 15% in size. Further: potency means the concentration at half of the fitted maximal effect. In short, it runs like this:
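Wild-type HepG2 cells, 2,000/well, settled 5 hr at 37 C and 5% CO2, then compound-treated for 17 hr; caspase-3/7 activity read by luminescent Caspase-Glo 3/7 after 30 min at room temperature.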
Background: qHTS replaces the single test concentration by a dilution series.

A short description of assay [2]: Caspase-3/7 induction in CHO-K1 cells by small molecules, qHTS cell viability counter screen (AID 1346979). Further: nearly all actives have a fitted effect of over 35% in size. Further: potency means the concentration at half of the fitted maximal effect. In short, it runs like this: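 Cells (CHO-K1, wild type) are plated at 1,500 per well and incubated 5hr. Test compounds in DMSO are then pinned in, followed by 16hr at 37C and 5% CO2. Viability is read by CellTiter-Fluor fluorescence after 1hr.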
A short description of assay [3]: Caspase-3/7 induction in CHO-K1 cells by small molecules, qHTS assay (AID 1346980). Further: nearly all actives have a fitted effect of over 15% in size. In short, it runs like this:
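Wild-type CHO-K1 cells exposed to compounds for 17hr at 37 C, 5% CO2. Caspase-3/7 activity then measured by Caspase-Glo 3/7 luminescence after 30min at room temperature.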

Assay [4] is described as follows: Caspase-3/7 induction in HepG2 cells by small molecules, qHTS cell viability counter screen (AID 1346981). Further: nearly all actives have a fitted effect of over 30% in size. Further: potency means the concentration at half of the fitted maximal effect. An outline of the steps: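 Multiplexed with the caspase-3/7 assay: HepG2 cells, 16 hr compound treatment, CellTiter-Fluor viability detection by fluorescence.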
Assay [5] has as its target Cytochrome P450 2D6 (Homo sapiens) (UniProt P10635). In words: Cytochrome P450 Family 2 Subfamily D Member 6 (CYP2D6) small molecule antagonists: luciferase reporter qHTS assay (AID 1671196). Further: nearly all actives have a fitted effect of over 50% in size. Further: potency means the concentration at half of the fitted maximal effect. An outline of the steps: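 Luminescence (RLU), read 20 min after detection reagent, indicated CYP2D6 conversion of proluciferin to luciferin during a 1 h NADPH-dependent reaction at room temperature.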
(In a reporter assay the amount or activity of a reporter protein is the signal.)

In assay [6] the target is Cytochrome P450 2C19 (Homo sapiens) (UniProt P33261). In words: Cytochrome P450 Family 2 Subfamily C Member 19 (CYP2C19) small molecule antagonists: luciferase reporter qHTS assay (AID 1671197). Further: nearly all actives have a fitted effect of over 65% in size. Further: potency means the concentration at half of the fitted maximal effect. An outline of the steps:
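Relative luminescence units recorded 20 min after the detection reagent stopped a 1 h, 37C CYP2C19 reaction on proluciferin substrate, which was started by NADPH regeneration following 10 min room-temperature compound preincubation; ketoconazole positive control.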

Assay [7] concerns the target Cytochrome P450 2C9 (Homo sapiens) (UniProt P11712). In words: Cytochrome P450 Family 2 Subfamily C Member 9 (CYP2C9) small molecule antagonists: luciferase reporter qHTS assay (AID 1671198). Further: nearly all actives have a fitted effect of over 50% in size. Further: potency means the concentration at half of the fitted maximal effect. An outline of the steps: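 P450-Glo proluciferin substrate with CYP2C9 enzyme; 10 min RT preincubation, then NADPH regeneration 1 h at 37C; luciferin detection reagent 20 min RT, luminescence in relative luminescence units.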

In assay [8] the target is Cytochrome P450 1A2 (Homo sapiens) (UniProt P05177). In words: Cytochrome P450 Family 1 Subfamily A Member 2 (CYP1A2) small molecule antagonists: luciferase reporter qHTS assay (AID 1671199). Further: nearly all actives have a fitted effect of over 50% in size. Further: potency means the concentration at half of the fitted maximal effect. In short, it runs like this: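 CYP1A2 turnover of a luminogenic substrate was quantified after 1 h with NADPH regeneration at room temperature. Furafylline served as positive control.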
Cytochrome P450 1A2 (Homo sapiens), sequence (P05177 whole entry, looked up): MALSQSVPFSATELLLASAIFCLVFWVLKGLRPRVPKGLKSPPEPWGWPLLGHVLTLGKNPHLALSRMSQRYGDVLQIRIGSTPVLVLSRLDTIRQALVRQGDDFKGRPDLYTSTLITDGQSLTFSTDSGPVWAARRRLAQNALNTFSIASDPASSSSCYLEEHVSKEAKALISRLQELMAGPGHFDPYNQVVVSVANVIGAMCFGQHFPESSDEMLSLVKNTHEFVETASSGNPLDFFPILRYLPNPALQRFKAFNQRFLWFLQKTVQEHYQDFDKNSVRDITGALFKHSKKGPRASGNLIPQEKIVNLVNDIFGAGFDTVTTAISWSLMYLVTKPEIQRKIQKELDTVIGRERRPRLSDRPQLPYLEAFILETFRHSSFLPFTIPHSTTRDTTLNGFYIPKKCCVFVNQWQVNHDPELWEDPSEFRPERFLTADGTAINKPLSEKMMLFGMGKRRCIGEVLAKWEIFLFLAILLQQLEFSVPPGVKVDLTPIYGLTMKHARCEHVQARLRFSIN

For assay [9], the target named is Voltage-gated inwardly rectifying potassium channel KCNH2 (Homo sapiens) (UniProt Q12809). Put plainly: Human Ether-a-go-go-Related Gene (hERG) channel small molecule antagonists: fluorescence cell-based qHTS assay (AID 1671200). Further: nearly all actives have a fitted effect of over 50% in size. Further: potency means the concentration at half of the fitted maximal effect. In short, it runs like this:
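Channel function was assessed by thallium flux. Cells seeded the previous day and kept at 37 C took up FluxOR II dye over 1 h in the dark at room temperature, then sat another 10 min before stimulation.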

Assay [10] concerns the target Nuclear receptor subfamily 1 group I member 2 (Homo sapiens) (UniProt O75469). In words: Human pregnane X receptor (PXR) small molecule agonists, qHTS assay (AID 1346982). Further: nearly all actives have a fitted effect of over 35% in size. Further: potency means the concentration at half of the fitted maximal effect. In short, it runs like this: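 We seeded PXR-Luc HepG2 cells in assay medium containing 5% charcoal-stripped FBS, added compounds 5 hr later, incubated 24 hr, and read luminescence with ONE-Glo reagent.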

For assay [11], the target named is Nuclear receptor subfamily 1 group I member 2 (Rattus norvegicus) (UniProt Q9R1A7). In words: Rat pregnane X receptor (rPXR) activation by small molecules, qHTS assay (AID 1346983). Further: nearly all actives have a fitted effect of over 20% in size. To be noted: rPXR luciferase reporter cells, One-Glo luminescence, 24 h; stronger effect = higher value. An outline of the steps: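 Cell-based rPXR activation assay: rPXR cells, 2,000 per well, rested 5hr at 37 C, then exposed to compounds in DMSO for 24 hr at 37 C. Luciferase activity read by One-Glo luminescence after 30 min at room temperature.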
Nuclear receptor subfamily 1 group I member 2 (Rattus norvegicus), sequence (Q9R1A7 whole entry, looked up): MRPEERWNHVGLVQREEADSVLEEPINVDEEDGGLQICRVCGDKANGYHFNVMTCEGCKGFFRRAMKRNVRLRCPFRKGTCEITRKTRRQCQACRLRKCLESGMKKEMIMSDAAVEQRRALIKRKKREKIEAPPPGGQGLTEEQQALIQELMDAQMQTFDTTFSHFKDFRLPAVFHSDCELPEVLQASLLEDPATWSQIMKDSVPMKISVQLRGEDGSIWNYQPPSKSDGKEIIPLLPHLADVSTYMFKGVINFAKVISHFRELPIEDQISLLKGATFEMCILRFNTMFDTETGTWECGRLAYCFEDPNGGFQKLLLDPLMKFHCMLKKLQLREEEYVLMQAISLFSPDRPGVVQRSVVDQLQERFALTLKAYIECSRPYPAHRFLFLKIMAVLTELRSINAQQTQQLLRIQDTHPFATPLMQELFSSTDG

Assay [12] deals with Nuclear receptor subfamily 1 group I member 2 (Homo sapiens) (UniProt O75469). In words: CYP3A4 induction through human pregnane X receptor (PXR) by small molecules, qHTS assay (AID 1346984). Further: nearly all actives have a fitted effect of over 40% in size. An outline of the steps: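 qHTS, concentration-response format: HepG2 DPX-2 line, PXR/CYP3A4-luc. Exposure 24 h, 37C. Substrate Luciferin-IPA 3uM final, 3 h. Detection One-Glo, 30 min RT.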
Nuclear receptor subfamily 1 group I member 2 (Homo sapiens), sequence (O75469 whole entry, looked up): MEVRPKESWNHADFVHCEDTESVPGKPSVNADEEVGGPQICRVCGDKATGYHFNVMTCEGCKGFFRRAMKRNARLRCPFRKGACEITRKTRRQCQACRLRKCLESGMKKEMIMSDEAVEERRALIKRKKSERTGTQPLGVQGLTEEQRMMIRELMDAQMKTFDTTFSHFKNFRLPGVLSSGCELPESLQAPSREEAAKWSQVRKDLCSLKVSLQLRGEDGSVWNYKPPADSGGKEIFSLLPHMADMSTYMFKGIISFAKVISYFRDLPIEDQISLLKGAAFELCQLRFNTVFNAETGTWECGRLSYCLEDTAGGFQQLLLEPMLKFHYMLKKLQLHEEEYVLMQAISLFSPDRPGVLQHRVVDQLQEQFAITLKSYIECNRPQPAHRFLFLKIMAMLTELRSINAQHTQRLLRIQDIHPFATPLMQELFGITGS

Assay [13] shares this target. Put plainly: Human pregnane X receptor (PXR) activation by small molecules, qHTS assay (AID 1346985). Further: nearly all actives have a fitted effect of over 40% in size. In short, it runs like this:
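DPX-2 cells (HepG2 co-transfected with a PXR response element and a CYP3A4-promoter luciferase construct) were seeded at 2,000 per well, rested 5 hr at 37C, then exposed to DMSO-dissolved compounds for 24 hr. Activation was read as luciferase luminescence.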

Assay [14] has as its target Cytochrome P450 3A4 (Homo sapiens) (UniProt P08684). In words: Cytochrome P450 Family 3 Subfamily A Member 4 (CYP3A4) small molecule antagonists: luciferase reporter qHTS assay (AID 1671201). Further: nearly all actives have a fitted effect of over 50% in size. Further: potency means the concentration at half of the fitted maximal effect. An outline of the steps:
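Compounds in DMSO were pin-transferred onto CYP3A4 enzyme-substrate mix and held 10 min at room temperature. NADPH regenerating solution started the reaction for 1 h; luciferin detection reagent stopped it, and luminescence was read after 20 min.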

Several values for one entry are separate records, joined by “and”; a condition that tells them apart may be missing. Equal entries are not always repeated. Records with an inconclusive call do not appear. Some compounds were tested as several samples or in several runs, with calls that do not always agree. Activity calls are given as the source filed them. The call rests on the fitted dose curve; in most records, active means well fitted curve in the direction sought with a large enough effect in the repeat runs; inconclusive means weak or mixed curves; inactive means no such curve, though single readings can be large; an effect the other way counts as inactive or inconclusive.

This passage reports Potency and max activation results from PubChem BioAssay (Tox21).
On the % scale 0 is the no-effect control and ±100 the full control effect.

Cytochrome P450 2D6 (Homo sapiens), sequence (P10635 whole entry, looked up): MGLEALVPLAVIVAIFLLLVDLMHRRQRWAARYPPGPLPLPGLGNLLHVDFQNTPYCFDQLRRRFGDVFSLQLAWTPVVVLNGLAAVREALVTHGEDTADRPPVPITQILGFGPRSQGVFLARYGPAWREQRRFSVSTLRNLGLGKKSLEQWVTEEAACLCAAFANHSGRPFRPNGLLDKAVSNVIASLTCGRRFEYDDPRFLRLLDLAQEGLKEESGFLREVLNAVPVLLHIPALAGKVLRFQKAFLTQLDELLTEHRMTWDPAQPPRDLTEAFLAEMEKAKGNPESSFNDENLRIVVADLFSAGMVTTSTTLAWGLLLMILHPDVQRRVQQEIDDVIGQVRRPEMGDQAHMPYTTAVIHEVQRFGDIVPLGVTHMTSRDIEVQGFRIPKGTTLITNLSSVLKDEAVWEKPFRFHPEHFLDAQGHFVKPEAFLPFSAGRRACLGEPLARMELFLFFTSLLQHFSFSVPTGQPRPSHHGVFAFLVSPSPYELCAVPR
Cytochrome P450 2C9 (Homo sapiens), sequence (P11712 whole entry, looked up): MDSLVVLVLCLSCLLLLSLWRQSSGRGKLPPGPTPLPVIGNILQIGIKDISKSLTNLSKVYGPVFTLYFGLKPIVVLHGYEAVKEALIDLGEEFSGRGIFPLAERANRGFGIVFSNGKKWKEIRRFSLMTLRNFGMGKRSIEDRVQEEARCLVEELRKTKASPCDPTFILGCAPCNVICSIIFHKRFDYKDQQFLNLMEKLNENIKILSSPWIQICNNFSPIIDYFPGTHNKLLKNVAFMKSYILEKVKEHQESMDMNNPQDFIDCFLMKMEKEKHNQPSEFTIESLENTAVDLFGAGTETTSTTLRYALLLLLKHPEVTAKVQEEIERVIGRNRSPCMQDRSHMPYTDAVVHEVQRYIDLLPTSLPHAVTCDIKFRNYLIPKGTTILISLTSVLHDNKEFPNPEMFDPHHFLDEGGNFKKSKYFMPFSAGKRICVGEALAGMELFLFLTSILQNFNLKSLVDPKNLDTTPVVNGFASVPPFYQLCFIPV
Cytochrome P450 3A4 (Homo sapiens), sequence (P08684 whole entry, looked up): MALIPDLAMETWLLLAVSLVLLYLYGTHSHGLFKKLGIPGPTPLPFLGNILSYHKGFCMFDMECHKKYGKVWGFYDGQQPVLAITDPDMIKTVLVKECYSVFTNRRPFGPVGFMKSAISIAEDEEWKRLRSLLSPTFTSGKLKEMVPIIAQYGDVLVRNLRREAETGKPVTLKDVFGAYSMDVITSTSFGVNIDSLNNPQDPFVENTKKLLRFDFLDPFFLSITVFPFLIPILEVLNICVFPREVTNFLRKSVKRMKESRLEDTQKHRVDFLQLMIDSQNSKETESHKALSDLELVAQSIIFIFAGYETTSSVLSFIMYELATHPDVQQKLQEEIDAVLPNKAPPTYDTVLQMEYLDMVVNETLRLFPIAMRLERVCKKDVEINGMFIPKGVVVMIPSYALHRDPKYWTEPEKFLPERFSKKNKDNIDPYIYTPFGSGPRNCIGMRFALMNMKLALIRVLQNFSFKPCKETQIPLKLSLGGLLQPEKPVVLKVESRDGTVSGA
Cytochrome P450 2C19 (Homo sapiens), sequence (P33261 whole entry, looked up): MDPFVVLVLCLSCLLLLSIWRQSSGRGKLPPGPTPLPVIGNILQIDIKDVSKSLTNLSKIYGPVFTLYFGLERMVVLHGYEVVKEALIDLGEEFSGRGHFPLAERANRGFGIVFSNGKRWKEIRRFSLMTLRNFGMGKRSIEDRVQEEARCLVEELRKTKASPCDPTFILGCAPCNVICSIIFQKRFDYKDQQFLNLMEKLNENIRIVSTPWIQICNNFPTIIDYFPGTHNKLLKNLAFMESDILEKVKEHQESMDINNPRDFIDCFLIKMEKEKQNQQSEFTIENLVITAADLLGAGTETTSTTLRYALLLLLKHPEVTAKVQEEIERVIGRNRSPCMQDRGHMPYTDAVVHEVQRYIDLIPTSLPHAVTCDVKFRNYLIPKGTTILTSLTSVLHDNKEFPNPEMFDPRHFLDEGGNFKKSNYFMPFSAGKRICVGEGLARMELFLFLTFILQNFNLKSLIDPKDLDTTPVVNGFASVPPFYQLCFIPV
Voltage-gated inwardly rectifying potassium channel KCNH2 (Homo sapiens), sequence (Q12809 whole entry, looked up): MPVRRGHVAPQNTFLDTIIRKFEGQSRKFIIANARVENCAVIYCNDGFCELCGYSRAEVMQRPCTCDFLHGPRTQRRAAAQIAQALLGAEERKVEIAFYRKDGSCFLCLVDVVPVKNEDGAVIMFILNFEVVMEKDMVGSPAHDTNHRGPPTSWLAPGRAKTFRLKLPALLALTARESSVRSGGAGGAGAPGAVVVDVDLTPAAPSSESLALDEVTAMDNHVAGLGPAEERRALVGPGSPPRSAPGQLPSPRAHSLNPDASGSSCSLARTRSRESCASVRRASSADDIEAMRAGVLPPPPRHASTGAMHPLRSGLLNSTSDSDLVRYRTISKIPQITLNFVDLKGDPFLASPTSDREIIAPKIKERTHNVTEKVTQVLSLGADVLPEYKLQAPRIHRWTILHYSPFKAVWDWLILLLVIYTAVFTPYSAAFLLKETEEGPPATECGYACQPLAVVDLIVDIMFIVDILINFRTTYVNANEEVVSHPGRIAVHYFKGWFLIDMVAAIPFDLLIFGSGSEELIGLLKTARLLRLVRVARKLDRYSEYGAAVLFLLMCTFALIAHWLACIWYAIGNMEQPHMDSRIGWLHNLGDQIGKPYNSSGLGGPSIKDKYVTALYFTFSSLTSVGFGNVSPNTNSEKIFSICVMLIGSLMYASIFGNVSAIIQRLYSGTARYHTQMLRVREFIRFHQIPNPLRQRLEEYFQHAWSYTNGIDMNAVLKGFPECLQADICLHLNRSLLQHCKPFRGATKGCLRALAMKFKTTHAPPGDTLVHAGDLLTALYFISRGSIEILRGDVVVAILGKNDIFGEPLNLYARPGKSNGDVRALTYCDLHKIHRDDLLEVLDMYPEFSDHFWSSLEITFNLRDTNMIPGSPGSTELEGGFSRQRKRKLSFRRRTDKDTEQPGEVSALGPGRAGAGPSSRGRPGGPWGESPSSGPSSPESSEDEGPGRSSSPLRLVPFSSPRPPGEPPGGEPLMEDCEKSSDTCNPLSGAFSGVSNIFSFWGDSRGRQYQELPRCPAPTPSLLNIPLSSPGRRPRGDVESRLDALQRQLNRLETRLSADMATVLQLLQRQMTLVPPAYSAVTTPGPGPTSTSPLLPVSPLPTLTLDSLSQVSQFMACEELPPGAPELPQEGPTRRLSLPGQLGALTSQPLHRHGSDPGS

Regarding `C/C=C/c1ccc(OCC)c(O)c1`, the Potency entry in assay [1], in assay [2], in assay [3], in assay [4], in assay [5] and in assay [9] was “inactive” each time. Also, the Potency was 20 µM (active) and 25.2 µM (active) in assay [6]; 35.6 µM (active) and 28.3 µM (active) in [7]; 7.1 µM (active) and 7.96 µM (active) in assay [8].

As to `CO[Si](OC)(OC)c1ccccc1`, the Potency result in [1], in assay [2], in assay [3], in assay [4], in assay [10] and in assay [5] was “inactive” each time. Moreover, the Potency entry in assay [6], in assay [7] and in assay [9] was “inactive” throughout.

In the case of `CC[C@H]1CN2CCc3cc(OC)c(OC)cc3[C@@H]2C[C@@H]1C[C@H]1NCCc2cc(OC)c(OC)cc21`, the Potency entry in assay [1], in assay [12], in assay [13], in [7] and in [8] was “inactive” each time. The Potency in assay [2] is 27.4 nM (active) and 13.3 nM (active); in assay [4] it was 48.7 nM (active) and 16.8 nM (active); in assay [10] it was 19.4 nM (active) and 8.4 nM (active); in assay [5] it was 40.1 µM (active). In [11], the max activation is -15.9% (inactive).

Turning to `CC(=O)CC(C)=O`, the Potency entry in assay [1], in assay [2], in [3], in [4], in assay [5] and in [6] was “inactive” in each case. For the same compound, the Potency entry in assay [7], in assay [8], in assay [9] and in [14] was “inactive” each time.

Take `COC(=O)[C@H]1[C@H]2C[C@@H]3c4[nH]c5cc(OC)ccc5c4CCN3C[C@H]2C[C@@H](OC(=O)c2cc(OC)c(OC)c(OC)c2)[C@@H]1OC`: the Potency entry in assay [1] and in [3] was “inactive” throughout. Also, the Potency is 30.6 µM (active) and 39.7 µM (active) and inactive in assay [2]; 44.5 µM (active) and inactive in assay [4]; 28.2 µM (active) and 9.19 µM (active) in [5]; 41.1 µM (active) and inactive in assay [6]; 32.6 µM (active) and inactive in assay [8]; 3.46 µM (active) and 6.34 µM (active) and 10.7 µM (active) in [9].

For the compound `CC(COc1ccccc1)N(CCCl)Cc1ccccc1` (configuration not stated), the Potency result in assay [1], in assay [2], in [3], in assay [4], in assay [8] and in assay [14] was “inactive” throughout. The Potency was 570 nM (active) and 448 nM (active) and 692 nM (active) in [5]; 2.27 µM (active) and 2.24 µM (active) and 3.47 µM (active) in assay [6]; 28.6 µM (active) and 22.4 µM (active) and 12.3 µM (active) in assay [7]; 19.7 µM (active) and 24.5 µM (active) in [9].

Consider `O=C(OCc1ccccc1)c1ccc(O)cc1`, for which the Potency result in assay [1], in [2], in assay [4], in assay [10], in assay [13] and in assay [9] was “inactive” in each case. In assay [11], the max activation was 0.826% (inactive).

Take `Cc1ccnc2c1NC(=O)c1cccnc1N2C1CC1`: the Potency result in [1], in [2], in assay [4], in assay [10], in [12] and in assay [13] was “inactive” throughout. In addition, the Potency entry in [6], in assay [7], in assay [9] and in [14] was “inactive” throughout. Besides, the max activation in assay [11] was -1.62% (inactive). The Potency in assay [5] was 7.4 µM (active) and inactive; in [8], 33 µM (active) and inactive.

In the case of `CN(C)c1ccc(C(=C2C=CC(=[N+](C)C)C=C2)c2ccccc2)cc1`, the Potency in assay [1] was 4.33 µM (active) and 5.31 µM (active) and 5.96 µM (active); in assay [2] it was 596 nM (active) [middle of 4 runs]; in assay [4] it was 19.3 µM (active) and 13.3 µM (active) and 23.7 µM (active); in assay [10], 1.72 µM (active) and 2.11 µM (active) and 1.33 µM (active); in assay [5] it was 7.97 µM (active) and 13.8 µM (active) and 15.5 µM (active); in assay [8] it was 15.9 µM (active) and 13.8 µM (active). Further, in [9], the Potency is 4.25 µM (active) [middle of 4 runs]. Also, the max activation in assay [11] is 11.8% (inactive). Also, in assay [13], the Potency result was “inactive”.

For the compound `CCC(=O)/C=C/C1C(C)=CCCC1(C)C` (configuration not stated), the Potency result in assay [1], in assay [2], in assay [3], in [4], in assay [5] and in assay [9] was “inactive” throughout. Further, the Potency is 44.9 µM (active) and 15.9 µM (active) in assay [6]; 31.7 µM (active) in assay [7]; “inactive and 25.2 µM (active)” in assay [8]; 71.2 µM (active) and 20 µM (active) in assay [14].

`O`: the Potency result in assay [1], in assay [2] and in assay [4] was “inactive” in each case.

As for `CCCC(=O)c1ccccc1`, the Potency result in [1], in assay [2], in assay [3], in assay [4], in assay [6] and in assay [7] was “inactive” in each case. Also, the Potency entry in assay [8], in assay [9] and in [14] was “inactive” in each case. Moreover, the Potency in [5] was 31.7 µM (active).

In the case of `CCCCC(CC)COC(=O)CC(C(=O)OCC(CC)CCCC)S(=O)(=O)O` (configuration not stated), the Potency result in assay [1], in assay [3] and in assay [9] was “inactive” throughout. For the same compound, the Potency in [2] was 52.4 µM (active); in [10] it was 5.88 µM (active) and 3.06 µM (active); in [5] it was “inactive and 17.8 µM (active)”; in assay [7] it was 15.3 µM (active) and 12.6 µM (active); in [8], 63.3 µM (active).

Consider `CC(C)(C)c1cc(C(C)(C)C)c(O)c(C(C)(C)C)c1`, for which the Potency entry in assay [1], in assay [2], in assay [3], in assay [4], in assay [5] and in assay [6] was “inactive” each time. Also, the Potency entry in assay [8] and in [14] was “inactive” each time. Also, the Potency entry in [7] is “inactive and 35.6 µM (active)”; in assay [9], 7.76 µM (active).

`c1cnc2cc3c(cc2n1)C1CNCC3C1`: the Potency result in assay [1], in assay [2], in [4], in assay [10], in assay [5] and in assay [6] was “inactive” each time. The Potency entry in assay [7], in assay [8] and in assay [9] was “inactive” each time.

For `CCCCN(CCO)CCCC`, the Potency entry in assay [1], in [2], in [3], in [4], in assay [9] and in assay [14] was “inactive” in each case. Moreover, the Potency in assay [5] is 36.4 µM (active).
